In PubChem BioAssay (NCI):
This is part of a sample that, as a whole, favours compounds with a hit. Of some 83,000 tested, about 20% had one in any assay.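 A percent growth of 40 corresponds to 60% growth inhibition; 0 means no net growth; -100 means all cells died. Active threshold: below 10.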 Unmarked numbers belong to inactive results. Calls of active or inactive are those of the source.

Each compound was assayed on BT-549 breast (assay: NCI-60 one-dose screen, 48 h (100 = growth as untreated, 0 = no growth, -100 = all killed)). Details: 10 µM unless noted.
Procedure: Growth inhibition of the BT-549 human tumor cell line is measured as a screen for anti-cancer activity. Cells are grown in 96 well plates and exposed to the test compound for 48 hours. Compounds are tested at a single concentration, which is 10^-5 M for most compounds. The reported endpoint is percent growth (GI% or GIPRCNT), where numbers from 0 - 100% represent growth inhibition, and numbers from -100% - 0 represent cell death. For example, a value of 40 represents 60% growth inhibition. A value of 0 means no net growth occurred over the course of the experiment. A value of -40 indicates 40% of cells at the beginning of the experiment died by the end of the experiment. A value of -100 means all cells are dead at the end of the experiment.
NCI-60 Human Tumor Cell Lines Screen was performed using the standard one-dose NCI protocol, which is described in more detail at https://dtp.cancer.gov/discovery_development/nci-60/default.htm.
Compounds with GIPRCNT values below 10 were considered active. Activity score was based on GIPRCNT using the following formula: […]
Score is 0 for GIPRCNT values of 100 or above, 50 for GIPRCNT values of 0, and 100 for GIPRCNT values of -100.

SMILES	growth
O=C(Nc1cccc(C(F)(F)F)c1)Nc1cccc(C(F)(F)F)c1	0.669% (active)
O=C1/C(=C/c2ccc(F)cc2)C=C(c2ccccc2)N1CCc1ccccc1	79.3%
N=C1CCC(=N)c2c1c(O)c1ccccc1c2O	97.1%
O=C1C=C[C@]2(C[C@@H](c3cccc(C(F)(F)F)c3)O[C@@H](c3cccc(C(F)(F)F)c3)O2)O1	-52.4% (active)
Cc1cc(Cl)ccc1Nc1nc(C(F)(F)F)ccc1C(=O)N/N=C/c1ccc(N(C)C)cc1	34.9%
COc1cccc(-c2nn(-c3ccccc3)cc2-c2ccnc(NCCCNC(=O)c3cccc(C(F)(F)F)c3)c2)c1	1.62% (active)
O=C(c1ccccc1)N1N=C(c2ccccc2)CC1c1nnc2n(Cc3ccccc3)c(=O)c3c4c(sc3n12)CCCC4 (stereo not given)	115%
C#Cc1cccc(NC(=O)c2ccc(NC(=O)CCl)cc2)c1	-44.8% [8.25 µM] (active)
CCOC(CN=Cc1cc(C)c2[nH]c3ccccc3c2c1C)OCC	83.2%
CCSC1=NC2C(N(CC)C(=O)N2CC)N1/N=C/C=C/c1ccccc1[N+](=O)[O-] (stereo not given)	10.1%
NNC(=O)c1nc(N)n(-c2ccc(S(N)(=O)=O)cc2)n1	92.7%
CC(CCc1ccc(Cl)c(Cl)c1)NCc1ccc(C(C)(C)C)cc1 (stereo not given)	68.9%
Cc1ccc(CCC(=O)Nc2ncc(Cc3cc(Cl)ccc3Cl)s2)o1	3.48% (active)
Clc1cccc(Cl)c1/C=C/c1cc(/C=C/c2c(Cl)cccc2Cl)[nH]n1	30.7%
CN(C)CCC=C1c2ccccc2C(C)(C)c2ccccc21	94.5%
CCCCn1c(=O)c2c(nc3n2CCCN3CCc2ccc(OCC(=O)NCCN(CC)CC)cc2)n(CCCC)c1=O	67%
COc1cc(C2CC(c3cc(OC)c(OCCCOc4ccc(-n5c(/C=C/c6ccccc6)nc6ccccc6c5=O)cc4)c(OC)c3)=NO2)cc(OC)c1OC (stereo not given)	118%
COc1ccc(OC)c2c1[nH]c(=O)c1c3ncccc3cn21	86.6%
Cc1ccc(NCCN(C)C)c2c(=O)c3ccccc3sc12	76.6%
COc1ccc2nc(NNC(=O)c3cnccn3)c3cccn3c2c1	12.7%

SMILES	growth
CCN(CC)CCCC(C)Nc1c2ccc(Cl)cc2nc2ccc(O)cc12 (stereo not given)	64.8%
Cc1ccc(C(=NN=C(N)N)c2ccc(C)cc2)cc1	-24.8% (active)
CC1OC(O[C@H]2/C=C/C=C/C=C/C=C/C=C/C=C/C=C/[C@H](C)[C@@H](O)[C@@H](C)[C@H](C)OC(=O)CC(O)CC(O)CCC(O)C(O)CC(O)C[C@]3(O)C[C@H](O)C(C(=O)O)C(C2)O3)C(O)[C@H](N)C1O (stereo not given in full)	36.6%
Cc1cc(NCc2cc(Nc3ccnc4cc(Cl)ccc34)ccc2F)nc(N2CCOCC2)n1	75.3%
COc1cc(C2CC(=O)Nc3c2c(C)nn3-c2nc3ccccc3[nH]2)cc2c1OCC(=O)N2 (stereo not given)	65.9%
Cc1nn(-c2ccccc2)c2nc3c(c(-c4ccc(Cl)cc4)c12)CNC1(CCSCC1)N3	109%
CN(C)c1ccc(-c2cc(-c3ccc(Nc4nc(Nc5ccc(Cl)cc5)nc(Nc5ccc(Cl)cc5)n4)cc3)no2)cc1	58.2%
CN(C)CC1C(=O)O[C@H]2[C@H]1CC/C(COC(=O)c1cc3ccccc3[nH]1)=C\CC[C@@]1(C)O[C@@H]21 (stereo not given in full)	-52% (active)
COc1ccc(-c2nc(SCC(=O)Nc3nc(-c4ccccc4)cs3)[nH]c(=O)c2C#N)cc1	92.4%
COc1cccc2c1C(=O)c1c(O)c3c(c(O)c1C2=O)CC(O)(/C(C)=N/NC(=O)CCCCC(=O)N/N=C(\C)C1(O)Cc2c(O)c4c(c(O)c2C(OC2CC(N)C(O)C(C)O2)C1)C(=O)c1c(OC)cccc1C4=O)CC3OC1CC(N)C(O)C(C)O1 (stereo not given)	-21.6% [5 µM] (active)
N#Cc1c(N2CCNCC2)nc2sc3cc(Cl)c(Cl)cc3n2c1=N	118%
O=C(NCCc1ccc(O)c(O)c1)C12CC3CC(CC(C3)C1)C2	92.7%
Cc1cc(/C=C\c2ccc3ccccc3[n+]2C)c(O)c2ncccc12	-19.4% (active)
COCCc1ccc(OCC(O)CNC(C)C)cc1 (stereo not given)	94.2%
O=C(Nc1ccc(Nc2ccncc2)cc1)c1ccc(C(=O)Nc2ccc(Nc3ccncc3)cc2)cc1	123%
CC(C)=C[C@@H]1c2c(c3ccccc3n(C)c2=O)O[C@H]2c3c(c4ccccc4n(C)c3=O)OC(C)(C)[C@@H]12	54.7%
CSc1n(Cc2ccc3ccccc3c2)c(C)c[n+]1Cc1ccc2ccccc2c1	-23.4% (active)
S=C(Cc1ccc2c(c1)CCCC2)N1CCOCC1	101%
COC(=O)c1c2c(c[n+]([O-])c1C)C(=O)C=CC2=O	71.4%
N#CCN1C(=O)C2C3=C(CCCC3)SC2N=C1CN1CCCC1 (stereo not given)	114%
